Results as given in the supplement of paper PMC3334620.
Over roughly 33,000 sequences, “E-score (-0.5 to 0.5)” has its median near -0.043; the highest 2% begin near 0.37. The sample as a whole holds a higher share of the highest values than the screen did.

Each sequence was assayed against T1, Upc2 (UniProt Q12151) (assay: PBM E-score (8-mer binding enrichment) (E-score (-0.5 to 0.5)); higher = stronger / more preferred TF binding). Conditions: protein concentration: 200 nM; construct: GST-full length.
T1 sequence: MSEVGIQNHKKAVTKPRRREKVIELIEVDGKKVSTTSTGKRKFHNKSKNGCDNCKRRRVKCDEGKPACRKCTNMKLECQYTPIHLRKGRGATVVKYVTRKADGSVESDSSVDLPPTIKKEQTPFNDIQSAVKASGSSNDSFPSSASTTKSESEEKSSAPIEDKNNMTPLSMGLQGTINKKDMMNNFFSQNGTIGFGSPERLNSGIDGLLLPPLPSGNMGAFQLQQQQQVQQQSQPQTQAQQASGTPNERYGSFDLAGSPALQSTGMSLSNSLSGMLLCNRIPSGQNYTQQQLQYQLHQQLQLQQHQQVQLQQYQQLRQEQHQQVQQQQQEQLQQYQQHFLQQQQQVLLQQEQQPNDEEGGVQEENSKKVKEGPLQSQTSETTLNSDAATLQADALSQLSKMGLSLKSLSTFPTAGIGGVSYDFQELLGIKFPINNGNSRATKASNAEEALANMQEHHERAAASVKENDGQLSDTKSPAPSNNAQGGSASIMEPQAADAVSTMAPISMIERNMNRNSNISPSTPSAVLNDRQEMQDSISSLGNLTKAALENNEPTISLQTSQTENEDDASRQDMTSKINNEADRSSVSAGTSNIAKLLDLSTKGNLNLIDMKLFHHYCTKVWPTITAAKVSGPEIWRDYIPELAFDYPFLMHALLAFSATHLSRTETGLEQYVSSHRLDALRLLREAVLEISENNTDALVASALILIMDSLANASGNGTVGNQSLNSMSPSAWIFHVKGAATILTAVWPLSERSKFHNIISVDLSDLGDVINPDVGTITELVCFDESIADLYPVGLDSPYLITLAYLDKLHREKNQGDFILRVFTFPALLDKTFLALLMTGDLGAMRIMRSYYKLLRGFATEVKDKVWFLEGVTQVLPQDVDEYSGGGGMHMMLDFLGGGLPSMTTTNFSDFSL
Procedure, shortened: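 For each ungapped eight-base word taken together with its reverse complement, the Universal PBM Analysis Suite assigned an E-score. Binding data came from GST-tagged yeast transcription factors, applied at about 100-200 nM, on universal all-10-mer Agilent arrays made double-stranded by primer extension. Fluorescent anti-GST marked bound protein, and scans were normalised with masliner.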

Row | Sequence | PBM E-score
1 | CGTATAAG | 0.481
2 | CGTTAACG | 0.422
3 | GCCTCCCC | -0.149
4 | CTGTCGTC | 0.00126
5 | CGTACCGC | 0.416
6 | ACACGACT | 0.194
7 | AGCTCAGA | -0.0803
8 | CGGGAGGA | -0.157
9 | ACGACAGG | 0.359
10 | CGACCGTA | 0.373
11 | AGAGATGA | -0.204
12 | GTACGGAC | 0.35
13 | ACACGATA | 0.15
14 | CCGAGCCG | 0.106
15 | AAGTTATT | 0.045
16 | ATTACCGC | 0.0457
17 | AGCGGGTC | -0.0751
18 | ACCGAAGT | 0.147
19 | ATGCCAAC | 0.0593
20 | ACGATCGC | 0.352
21 | CACCAATC | -0.249
22 | TGTAGGAA | -0.0273

Row | Sequence | PBM E-score
23 | ATACGACG | 0.483
24 | GCTAGTGA | -0.115
25 | ACACGGTC | -0.099
26 | ACGTAGCA | 0.0515
27 | ACAATAAT | 0.0963
28 | GTGAATAA | -0.0516
29 | GACAGTGA | -0.0168
30 | CCTGGGGC | -0.165
31 | GCGAACGC | 0.158
32 | AACGTTGA | 0.0964
33 | ACCGTAAA | 0.368
34 | CAACTGCG | -0.0371
35 | TCCCTCGA | -0.0965
36 | CGCCGTAC | 0.408
37 | GACGTATA | 0.424
38 | CGTTACGC | 0.282
39 | CACATACC | -0.12
40 | AGCGAGTG | 0.204
41 | AAACGACA | 0.479
42 | CTGCTCTA | -0.0369
43 | AGACGACT | 0.0557
44 | ACTGAACT | -0.0256

Row | Sequence | PBM E-score
45 | AGTCGCTC | 0.0535
46 | CACGAGGC | 0.116
47 | ACCGTACG | 0.383
48 | AACTCGTC | 0.0662
49 | CAGTGCAC | -0.136
50 | GTGGGCTA | -0.128
51 | TCCGAGAA | 0.248
52 | CTGTTTAC | 0.142
53 | AGCGAGGG | 0.245
54 | CGCATTTA | 0.0301
55 | AGACGGGG | -0.147
56 | TAAACGTA | 0.407
57 | CCCCAACG | -0.107
58 | CAGGGTAA | -0.14
59 | AGATAAAG | -0.0496
60 | CCGTCGGA | 0.0146
61 | GACGACGC | 0.0643
62 | CTAATGTC | -0.171
63 | CGTAACCA | 0.223
64 | CTACAAGA | -0.194
65 | CACGAGAA | 0.0693
66 | AAACGGCC | 0.359

Row | Sequence | PBM E-score
67 | AACAAGGC | -0.167
68 | GTATATAA | 0.298
69 | GCCCCTCC | -0.0822
70 | CGTTACGA | 0.417
71 | ACGAGAGC | 0.375
72 | ACGAGATG | 0.38
73 | GCTAGCTA | 0.0155
74 | CTAGCTTC | -0.105
75 | ATCGCTTA | 0.364
76 | TAATACTA | 0.105
77 | CGTAAACG | 0.473
78 | CAGTTGTC | -0.147
79 | CAGGACTC | -0.0969
80 | CCAACGAC | 0.0191
81 | CTGTATAA | 0.156
82 | TATCGTGA | 0.0236
83 | ATACGGGG | 0.411
84 | CCGTTCAC | 0.291
85 | AACTCGTA | 0.455
86 | GCAAAACA | -0.144
87 | GGATCGAC | -0.14
